# Measured values: PubChem BioAssay (Tox21)
# Values joined by “and” are separate entries in the source; they are usually repeats but may differ in a detail not shown here. Identical values can stand only once. Records with an inconclusive call do not appear. Where a call stands in place of a potency, no number is given. A structure can be active in one record and inactive in another. Active and inactive are the calls of the source. Calls come from the whole dose curve; as a rule, active = well fitted activation curve with a large enough effect in the repeat runs; inconclusive = weak or mixed curves; inactive = no such curve, though single readings can be large or run the other way.
# Target: Nuclear receptor subfamily 1 group I member 3 (Homo sapiens) (UniProt Q14994)
# Experiment: qHTS assay to identify small molecule agonists of the constitutive androstane receptor (CAR) signaling pathway (AID 1224839); note: nearly all actives have a fitted effect of over 15% in size;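 for activation: HepG2 cells stably carrying human CAR and a CYP2B6 luciferase reporter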
# Conditions: HepG2 hCAR CYP2B6-luciferase, agonist mode, 24 h; series mostly up to 92.4 µM
# Text: National Center for Advancing Translational Sciences [NCATS] NIH Chemical Genomics Center [NCGC] U.S. Environmental Protection Agency [EPA] National Institutes of Environmental Health Sciences [NIEHS] National Toxicology Program [NTP] Assay overview: The constitutive androstane receptor (CAR) is a nuclear receptor which regulates multiple drug metabolizing enzymes (DMEs) and transporters. Activating CAR will generally increase the transcription and subsequent translation of CYP2B6 and CYP3A4. These two DMEs represent about 50% of the drug metabolizing potential in the body. […] Recently, there have also been studies performed indicating CARs role in energy metabolism and cancer therapy. Therefore, inducing CARs activity could have a potential effect on diabetes and cancer. Identifying environmental toxins and compounds which modulate CAR, through the use of the Tox21 10K compound collection, will be an important step in determining the toxicity and potential therapeutic effects these factors will have on the human body.
# Assay Protocol Summary: A double-stable (hCAR and CYP2B6-2.2kb) transfected cell line, derived from human hepatoma (HepG2) cells, was utilized for the duration of the quantitative high-throughput screens. The HepG2-CYP2B6-hCAR cells suspended in DMEM culture medium supplemented with 10% FBS, 5 ug/mL blasticidin, 0.5 mg/mL geneticin, 100 U/mL penicillin and 100 ug/mL streptomycin were dispensed at 2500 cells/4 uL/well in 1536-well white solid bottom plates using a Multidrop Combi. After the assay plates were incubated at 37 C/5% CO2 for 4 hrs, 23 nL of compounds at 15 concentrations (from 5-48 columns) or positive control (from 1 to 4 columns) were transferred to the assay plates using a Pintool station. One uL of PK11195, was added using a Flying Reagent Dispenser to generate a final concentration of 0.75 uM PK11195 inside each well. After a 24 hr incubation period at 37 C/5% CO2, four uL of ONE-Glo reagent was added into the assay plates using a Flying Reagent Dispenser. After a 30 min incubation period at room temperature, the luminescence intensity in the assay plates was measured using a ViewLux plate reader.
# Potency is the fitted concentration of half-maximal effect.
# Sequence of Nuclear receptor subfamily 1 group I member 3 (Homo sapiens) (Q14994 whole entry, looked up): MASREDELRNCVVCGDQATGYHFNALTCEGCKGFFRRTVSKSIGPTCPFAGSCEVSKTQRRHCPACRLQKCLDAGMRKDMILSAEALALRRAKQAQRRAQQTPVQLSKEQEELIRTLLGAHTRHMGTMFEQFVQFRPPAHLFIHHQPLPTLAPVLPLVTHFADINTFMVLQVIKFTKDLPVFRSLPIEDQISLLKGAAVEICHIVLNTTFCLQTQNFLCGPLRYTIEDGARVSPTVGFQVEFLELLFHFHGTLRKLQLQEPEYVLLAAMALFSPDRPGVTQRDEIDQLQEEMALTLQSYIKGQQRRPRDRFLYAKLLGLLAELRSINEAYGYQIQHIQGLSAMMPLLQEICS
row,Structure (SMILES),Potency
1,CN1CCc2cccc3c2[C@H]1Cc1ccc(O)c(O)c1-3,15.5 µM (active) and 9.09 µM (active) and 15 µM (active)
2,C=C1CC[C@H](O)C/C1=C\C=C1/CCC[C@]2(C)[C@@H]([C@H](C)CCCC(C)C)CC[C@@H]12,inactive
3,COc1ccc(C(Cl)=C(c2ccc(OC)cc2)c2ccc(OC)cc2)cc1,inactive
4,Cc1cc(C)nc(NS(=O)(=O)c2ccc(N)cc2)n1,inactive
5,Cn1c(=O)c2c(ncn2C)n(C)c1=O,inactive
6,C1CCC(C(CC2CCCCN2)C2CCCCC2)CC1 (stereo not given),inactive
7,CN(N=O)C(=O)N[C@@H]1[C@@H](O)[C@H](O)[C@@H](CO)O[C@@H]1O,inactive
8,O=C1O[C@H]([C@@H](O)CO)C(O)=C1O,inactive
9,CCCCCCCCCCCC[N+](C)(C)Cc1ccccc1,inactive
10,Oc1ccccc1,inactive
11,Cc1cc(=O)oc2cc(O)ccc12,inactive
12,CC(C)C(=O)Nc1ccc([N+](=O)[O-])c(C(F)(F)F)c1,inactive
13,Cc1ncc([N+](=O)[O-])n1CCO,inactive
14,COc1cccc(O)c1O,inactive
15,CCCC[P+](CCCC)(CCCC)CCCC,inactive
16,O=C(O)c1ccccc1,inactive
17,C[C@](N)(Cc1ccc(O)c(O)c1)C(=O)O,inactive
18,C=C(C)C(=O)OCC(C)O (stereo not given),inactive
19,O=CC(=O)c1ccccc1,inactive
20,CN(C)C(=S)SC(=S)N(C)C,inactive

row,Structure (SMILES),Potency
1,Nc1ccc(S(N)(=O)=O)cc1,inactive
2,CCCc1cc(=O)[nH]c(=S)[nH]1,inactive
3,CCCCOC(=O)c1ccc(O)cc1,55.1 µM (active) and 30.6 µM (active) and inactive
4,Cc1ncc([N+](=O)[O-])n1C,inactive
5,COc1ccc(OC(F)(F)F)cc1CN[C@H]1CCCN[C@H]1c1ccccc1,inactive
6,O=c1[nH]cnc2c1ncn2[C@H]1CC[C@@H](CO)O1,inactive
7,CC(C)c1c(C(=O)Nc2ccccc2)c(-c2ccccc2)c(-c2ccc(F)cc2)n1CC[C@@H](O)C[C@@H](O)CC(=O)O,inactive
8,CN(C)CCOC(C)(c1ccccc1)c1ccccn1 (stereo not given),inactive
9,Nc1c(N=Nc2ccc(-c3ccc(N=Nc4cc(S(=O)(=O)O)c5ccccc5c4N)cc3)cc2)cc(S(=O)(=O)O)c2ccccc12,inactive
10,O=C(Nc1ncc([N+](=O)[O-])s1)c1cccs1,1.33 µM (active)
11,CN[C@H]1CC[C@@H](c2ccc(Cl)c(Cl)c2)c2ccccc21,inactive
12,Cc1cccc(C)c1,inactive
13,NC(=O)n1c(O)c(C(=O)c2cccs2)c2cc(Cl)ccc21,13.3 µM (active)
14,NC(CO)(CO)CO,inactive
15,CN1[C@@H]2CC(OC(=O)[C@H](CO)c3ccccc3)C[C@H]1[C@@H]1O[C@@H]12 (stereo not given in full),inactive
16,O=C(O)CC(O)C(=O)O (stereo not given),inactive
17,NC(=O)c1cccnc1,inactive
18,NC1CCCCC1,inactive
19,CCc1nc(N)nc(N)c1-c1ccc(Cl)cc1,inactive
20,Cc1cn([C@H]2C=C[C@@H](CO)O2)c(=O)[nH]c1=O,inactive
